We go through eight sequences from PMC7862700, “An all-to-all approach to the identification of sequence-specific readers for epigenetic DNA modifications on cytosine”.

What all share (test): DAPPL (digital affinity profiling via proximity ligation, sequencing); 10 mM Tris-HCl pH 7.5, 50 mM NaCl, 1 mM DTT, 4% glycerol, room temperature, 30 min; GST-TFs on glutathione beads, 16-mer random dsDNA library, 0.1% formaldehyde crosslink after washing; high values mean tight binding
Holding throughout (conditions): protein: recombinant; tags: N-terminal GST; dsDNA, one strand shown

In one test the target is T1, ERF (Homo sapiens, UniProt P50548 1-548).
T1 sequence: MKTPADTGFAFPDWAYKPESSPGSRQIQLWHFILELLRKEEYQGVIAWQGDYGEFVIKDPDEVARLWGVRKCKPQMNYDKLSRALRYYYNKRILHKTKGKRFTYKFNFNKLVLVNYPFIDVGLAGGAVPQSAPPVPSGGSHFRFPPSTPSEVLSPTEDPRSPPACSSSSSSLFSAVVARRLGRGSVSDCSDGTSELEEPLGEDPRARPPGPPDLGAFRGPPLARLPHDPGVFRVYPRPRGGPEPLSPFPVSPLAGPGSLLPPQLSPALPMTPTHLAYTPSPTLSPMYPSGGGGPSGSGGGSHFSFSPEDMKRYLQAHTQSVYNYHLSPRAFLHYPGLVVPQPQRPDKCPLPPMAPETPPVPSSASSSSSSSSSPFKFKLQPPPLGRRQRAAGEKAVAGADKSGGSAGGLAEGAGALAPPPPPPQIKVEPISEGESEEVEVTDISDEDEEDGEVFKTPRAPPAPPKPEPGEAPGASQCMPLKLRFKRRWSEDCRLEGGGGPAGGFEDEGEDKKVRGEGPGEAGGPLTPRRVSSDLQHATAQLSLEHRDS
The essentials:
(§1)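 Binding signal is each hexamer's read frequency for a factor divided by its frequency in the tag-only sample. The factors were GST-fused human transcription factors from yeast, captured on glutathione beads, DNA-barcoded and pooled with that sample. Pools were incubated with 200 nmole of a random double-stranded 16-mer DNA library in Tris/NaCl/DTT/glycerol buffer at room temperature for 30 min, then washed, crosslinked with 0.1% formaldehyde, proximity-ligated with BsaI/T4 ligase (1 h, 37 °C), PCR-amplified and sequenced on an Illumina NextSeq500.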

In the next test the target is T2, ETV3L (Homo sapiens, UniProt Q6ZN32 1-361).
T2 sequence: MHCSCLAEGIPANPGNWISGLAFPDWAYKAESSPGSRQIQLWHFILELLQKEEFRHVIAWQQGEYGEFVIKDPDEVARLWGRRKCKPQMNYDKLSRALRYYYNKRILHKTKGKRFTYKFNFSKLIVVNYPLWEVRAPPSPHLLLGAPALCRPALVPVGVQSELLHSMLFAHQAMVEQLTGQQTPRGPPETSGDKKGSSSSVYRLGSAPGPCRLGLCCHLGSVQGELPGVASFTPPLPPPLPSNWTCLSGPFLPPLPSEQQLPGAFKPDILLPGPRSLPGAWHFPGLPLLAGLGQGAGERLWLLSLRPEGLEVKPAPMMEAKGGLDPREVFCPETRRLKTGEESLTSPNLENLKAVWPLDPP
In outline:
as §1

In the next test the target is T3, ETS2 (Homo sapiens, UniProt P15036 1-469).
T3 sequence: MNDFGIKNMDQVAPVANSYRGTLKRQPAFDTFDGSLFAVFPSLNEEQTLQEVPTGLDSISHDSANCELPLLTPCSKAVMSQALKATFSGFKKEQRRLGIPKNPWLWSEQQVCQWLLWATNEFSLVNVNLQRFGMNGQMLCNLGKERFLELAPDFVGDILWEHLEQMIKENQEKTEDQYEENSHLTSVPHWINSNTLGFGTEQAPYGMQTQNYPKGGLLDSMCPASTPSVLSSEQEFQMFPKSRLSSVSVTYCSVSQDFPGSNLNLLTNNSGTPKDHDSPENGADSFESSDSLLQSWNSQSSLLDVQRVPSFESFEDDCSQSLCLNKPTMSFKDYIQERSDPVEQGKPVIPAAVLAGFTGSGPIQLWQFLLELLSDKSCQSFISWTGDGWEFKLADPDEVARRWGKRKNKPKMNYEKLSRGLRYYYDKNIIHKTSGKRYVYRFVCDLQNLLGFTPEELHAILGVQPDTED
In outline: as §1

The target of a further test is T4, SPDEF (Homo sapiens, UniProt O95238 1-335).
T4 sequence: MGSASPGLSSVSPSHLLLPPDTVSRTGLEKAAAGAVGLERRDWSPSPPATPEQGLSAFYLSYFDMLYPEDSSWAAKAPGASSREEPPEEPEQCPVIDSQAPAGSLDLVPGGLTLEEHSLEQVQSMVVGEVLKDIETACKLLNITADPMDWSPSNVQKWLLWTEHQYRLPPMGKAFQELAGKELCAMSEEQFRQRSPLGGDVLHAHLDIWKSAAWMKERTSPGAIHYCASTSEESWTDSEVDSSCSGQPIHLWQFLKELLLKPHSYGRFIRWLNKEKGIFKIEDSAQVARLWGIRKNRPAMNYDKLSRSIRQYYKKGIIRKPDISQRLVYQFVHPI
The essentials:
as §1

The next test concerns the target T5, ETV7 (Homo sapiens, UniProt Q9Y603 1-341).
T5 sequence: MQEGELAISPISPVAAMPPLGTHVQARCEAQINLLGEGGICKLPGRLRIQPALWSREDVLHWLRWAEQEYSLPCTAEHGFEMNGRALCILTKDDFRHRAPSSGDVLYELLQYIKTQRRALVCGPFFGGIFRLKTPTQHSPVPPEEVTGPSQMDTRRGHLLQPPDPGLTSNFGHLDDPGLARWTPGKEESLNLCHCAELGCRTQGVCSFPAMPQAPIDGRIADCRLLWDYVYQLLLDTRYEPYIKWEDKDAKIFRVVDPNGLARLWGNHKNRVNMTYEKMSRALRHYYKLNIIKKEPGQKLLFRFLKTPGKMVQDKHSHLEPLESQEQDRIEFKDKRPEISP
In outline:
as §1

The target in a further test is T6, ELF5 (Homo sapiens, UniProt Q9UKW6-2 1-255).
T6 sequence: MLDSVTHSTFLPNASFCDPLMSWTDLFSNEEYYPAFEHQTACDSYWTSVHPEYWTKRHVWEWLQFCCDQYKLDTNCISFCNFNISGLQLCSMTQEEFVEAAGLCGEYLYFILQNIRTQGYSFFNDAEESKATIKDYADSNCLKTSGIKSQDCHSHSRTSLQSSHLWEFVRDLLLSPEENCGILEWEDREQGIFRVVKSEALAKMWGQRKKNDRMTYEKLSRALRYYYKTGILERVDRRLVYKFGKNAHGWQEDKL
In outline: as §1

The target in another test is T7, ETV3 (Homo sapiens, UniProt P41162-2 1-143).
T7 sequence: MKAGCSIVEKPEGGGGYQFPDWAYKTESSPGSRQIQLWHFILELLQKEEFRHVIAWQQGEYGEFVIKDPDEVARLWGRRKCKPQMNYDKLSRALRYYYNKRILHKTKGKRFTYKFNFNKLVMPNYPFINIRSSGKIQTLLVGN
The essentials:
as §1

A further test has as its target ETV6 (Homo sapiens, UniProt P41212 1-452). In outline: as §1

Sequence of ETV6 (P41212 whole entry): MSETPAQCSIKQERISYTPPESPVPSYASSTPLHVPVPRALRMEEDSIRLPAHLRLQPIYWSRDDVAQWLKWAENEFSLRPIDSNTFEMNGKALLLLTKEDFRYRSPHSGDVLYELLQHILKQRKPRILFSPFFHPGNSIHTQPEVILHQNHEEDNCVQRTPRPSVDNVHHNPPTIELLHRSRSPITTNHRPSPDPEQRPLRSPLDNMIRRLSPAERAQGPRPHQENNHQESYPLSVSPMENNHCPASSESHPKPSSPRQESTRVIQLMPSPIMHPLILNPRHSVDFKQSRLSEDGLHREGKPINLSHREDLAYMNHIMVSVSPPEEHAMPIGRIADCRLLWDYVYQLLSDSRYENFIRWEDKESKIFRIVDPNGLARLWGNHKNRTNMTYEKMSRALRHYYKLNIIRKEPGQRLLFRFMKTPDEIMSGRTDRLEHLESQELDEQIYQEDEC

Consider ATGACA, for which the binding signal with ERF is 1.31 fold enrichment (6-mer frequency, TF over GST control); with ETV3L it was 1.28 fold enrichment (6-mer frequency, TF over GST control); with ETS2 it was 1.33 fold enrichment (6-mer frequency, TF over GST control); with SPDEF, 1.31 fold enrichment (6-mer frequency, TF over GST control); in the test with ETV7 it was 1.44 fold enrichment (6-mer frequency, TF over GST control); with ELF5 it was 1.24 fold enrichment (6-mer frequency, TF over GST control). Moreover, the binding signal with ETV3 was 1.39 fold enrichment (6-mer frequency, TF over GST control); with ETV6, 1.34 fold enrichment (6-mer frequency, TF over GST control).

Turning to CTAGTT, the binding signal in the test with ERF was 1.34 fold enrichment (6-mer frequency, TF over GST control); with ETV3L, 1.23 fold enrichment (6-mer frequency, TF over GST control); with ETS2, 1.38 fold enrichment (6-mer frequency, TF over GST control); with SPDEF it was 1.29 fold enrichment (6-mer frequency, TF over GST control); in the test with ETV7 it was 1.28 fold enrichment (6-mer frequency, TF over GST control); with ELF5, 1.22 fold enrichment (6-mer frequency, TF over GST control). The binding signal with ETV3 is 1.19 fold enrichment (6-mer frequency, TF over GST control); in the test with ETV6 it was 1.3 fold enrichment (6-mer frequency, TF over GST control).

For TCTTGC, the binding signal with ERF was 1.4 fold enrichment (6-mer frequency, TF over GST control); with ETV3L, 1.36 fold enrichment (6-mer frequency, TF over GST control); in the test with ETS2, 1.35 fold enrichment (6-mer frequency, TF over GST control); with SPDEF, 1.33 fold enrichment (6-mer frequency, TF over GST control); with ETV7, 1.38 fold enrichment (6-mer frequency, TF over GST control); in the test with ELF5 it was 1.34 fold enrichment (6-mer frequency, TF over GST control). In addition, the binding signal in the test with ETV3 is 1.47 fold enrichment (6-mer frequency, TF over GST control); with ETV6, 1.18 fold enrichment (6-mer frequency, TF over GST control).

Turning to ATGACC, the binding signal in the test with ERF was 1.42 fold enrichment (6-mer frequency, TF over GST control); in the test with ETV3L, 1.51 fold enrichment (6-mer frequency, TF over GST control); with ETS2 it was 1.66 fold enrichment (6-mer frequency, TF over GST control); with SPDEF, 1.59 fold enrichment (6-mer frequency, TF over GST control); with ETV7 it was 1.51 fold enrichment (6-mer frequency, TF over GST control); with ELF5, 1.56 fold enrichment (6-mer frequency, TF over GST control). Moreover, the binding signal is 1.47 fold enrichment (6-mer frequency, TF over GST control) with ETV3 and 1.53 fold enrichment (6-mer frequency, TF over GST control) with ETV6.

Consider TTCTGG, for which the binding signal with ERF is 1.35 fold enrichment (6-mer frequency, TF over GST control); with ETV3L, 1.23 fold enrichment (6-mer frequency, TF over GST control); in the test with ETS2, 1.19 fold enrichment (6-mer frequency, TF over GST control); in the test with SPDEF, 1.23 fold enrichment (6-mer frequency, TF over GST control); with ETV7 it was 1.21 fold enrichment (6-mer frequency, TF over GST control); with ELF5, 1.22 fold enrichment (6-mer frequency, TF over GST control). In addition, the binding signal in the test with ETV3 was 1.2 fold enrichment (6-mer frequency, TF over GST control); with ETV6, 1.32 fold enrichment (6-mer frequency, TF over GST control).

In the case of TTTCCC, the binding signal with ERF was 1.57 fold enrichment (6-mer frequency, TF over GST control); with ETV3L, 1.7 fold enrichment (6-mer frequency, TF over GST control); with ETS2, 1.71 fold enrichment (6-mer frequency, TF over GST control); in the test with SPDEF, 1.45 fold enrichment (6-mer frequency, TF over GST control); with ETV7 it was 1.65 fold enrichment (6-mer frequency, TF over GST control); in the test with ELF5, 2.51 fold enrichment (6-mer frequency, TF over GST control). Besides, the binding signal in the test with ETV3 is 1.75 fold enrichment (6-mer frequency, TF over GST control); with ETV6, 1.97 fold enrichment (6-mer frequency, TF over GST control).

Turning to ACTCTT, the binding signal in the test with ERF is 1.31 fold enrichment (6-mer frequency, TF over GST control); in the test with ETV3L, 1.27 fold enrichment (6-mer frequency, TF over GST control); with ETS2, 1.15 fold enrichment (6-mer frequency, TF over GST control); with SPDEF, 1.18 fold enrichment (6-mer frequency, TF over GST control); with ETV7, 1.29 fold enrichment (6-mer frequency, TF over GST control); in the test with ELF5 it was 1.34 fold enrichment (6-mer frequency, TF over GST control). In addition, the binding signal in the test with ETV3 is 1.25 fold enrichment (6-mer frequency, TF over GST control); with ETV6, 1.25 fold enrichment (6-mer frequency, TF over GST control).

On to CCCTAT, for which the binding signal is 1.22 fold enrichment (6-mer frequency, TF over GST control) in the test with ERF; 1.44 fold enrichment (6-mer frequency, TF over GST control) with ETV3L; 1.34 fold enrichment (6-mer frequency, TF over GST control) with ETS2; 1.31 fold enrichment (6-mer frequency, TF over GST control) with SPDEF; 1.3 fold enrichment (6-mer frequency, TF over GST control) with ETV7; 1.43 fold enrichment (6-mer frequency, TF over GST control) with ELF5. In addition, the binding signal was 1.34 fold enrichment (6-mer frequency, TF over GST control) with ETV3 and 1.28 fold enrichment (6-mer frequency, TF over GST control) with ETV6.
